High-throughput results as filed in PubChem BioAssay.
PD-1 reversal: activators reversing PD-1 mediated T-cell inhibition | primary human CD4 T cells, PD-L1 beads, CellTiter-Glo 96 h | 29,000 tested, under 10 active | activation, % (no concentration beside the values); call rule not given here;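 further: 0% = median vehicle wells and 100% = positive control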
STK33 inh: human STK33 kinase inhibition; Q9BYT3; ADP-Glo luminescence, MBP substrate; inhibition, % at 12.5 µM; hit rate 0.44% among 27,000; in the data active means inhibition above about 20%
Target sequence (Q9BYT3 whole entry, looked up): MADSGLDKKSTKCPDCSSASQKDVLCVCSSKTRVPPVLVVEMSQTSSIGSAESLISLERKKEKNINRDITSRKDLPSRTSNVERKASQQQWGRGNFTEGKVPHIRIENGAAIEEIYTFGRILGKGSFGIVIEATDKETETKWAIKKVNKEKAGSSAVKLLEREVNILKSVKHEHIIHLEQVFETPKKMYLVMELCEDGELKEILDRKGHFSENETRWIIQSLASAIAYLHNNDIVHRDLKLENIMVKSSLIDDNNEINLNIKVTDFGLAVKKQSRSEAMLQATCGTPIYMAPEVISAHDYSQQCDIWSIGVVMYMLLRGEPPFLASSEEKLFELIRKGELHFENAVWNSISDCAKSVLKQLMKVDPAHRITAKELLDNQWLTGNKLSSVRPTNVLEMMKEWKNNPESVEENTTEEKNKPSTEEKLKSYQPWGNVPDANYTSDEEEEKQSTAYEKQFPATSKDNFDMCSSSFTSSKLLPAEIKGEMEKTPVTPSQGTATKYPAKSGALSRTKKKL
NOMO-1 viab: STK33 inhibitor candidate reducing NOMO-1 cell viability | hit rate 7.5% among 37,000 | NOMO-1 AML viability, CellTiter-Glo luminescence, 72 h | AID 2330 | inhibition, % (test concentration not listed); in the data active means inhibition above about 80%
* = called active by the depositor. Shown is part of a subset that was picked to be rich in hits.

How did C=C1C(=O)OC2CC3(C)CCC=C(CO)C3CC12 (stereo not drawn) do in these assays?
STK33 inh: -9.0

Results for Cc1c(C(=O)Cc2c(O)c3ccccc3oc2=O)sc2nc(C(F)(F)F)nn12 ?
PD-1 reversal: 0.0; NOMO-1 viab: -10.1

What do the screens show for `O=S(=O)(NC1c2cccc3cccc(c23)C1Sc1nnnn1-c1ccccc1)c1ccccc1` (stereo not drawn)?
PD-1 reversal: -0.5; STK33 inh: -3.0; NOMO-1 viab: 44.2

What do the screens show for `COc1c(Cl)ccc(Cl)c1C(=O)Nc1ccc(S(=O)(=O)Nc2cc(C)nc(C)n2)cc1`?
STK33 inh: 1.4; NOMO-1 viab: -9.1

What do the screens show for `O=C1c2ccc(O)cc2C(=O)c2ccc(O)cc21`?
PD-1 reversal: 0.0; STK33 inh: 33.8*; NOMO-1 viab: 13.9

How did COc1ccc(NC(=O)CSc2ncnc3c2sc2nc(N4CCOCC4)c4c(c23)CC(C)(C)OC4)cc1 do in these assays?
PD-1 reversal: -5.9; STK33 inh: 2.7; NOMO-1 viab: 99.5*

How did COc1cccc2sc(NC(=O)c3ccc(S(=O)(=O)N4CCCC(C)C4)cc3)nc12 (stereo not drawn) do in these assays?
PD-1 reversal: 4.7; STK33 inh: 0.0; NOMO-1 viab: 59.2

Results for CCC(Oc1cccc(NC(=O)c2ccc([N+](=O)[O-])cc2)c1)C(=O)c1ccccc1 (stereo not drawn) ?
STK33 inh: 2.5; NOMO-1 viab: 35.5

How did C[C@H](CO)N1C[C@H](C)[C@H](CN(C)Cc2ccc(C(=O)Nc3ccccc3N)cc2)Oc2ccc(NS(C)(=O)=O)cc2CC1=O do in these assays?
PD-1 reversal: -1.0; NOMO-1 viab: 128.8*

Results for COc1ccc(-c2cc(=O)c3c(OC)c(OC)c(OC)c(OC)c3o2)cc1OC ?
PD-1 reversal: 2.2; STK33 inh: 4.3; NOMO-1 viab: 27.6

What do the screens show for `C[C@H]1CN([C@@H](C)CO)C(=O)c2cc(NC(=O)Nc3cccc4ccccc34)ccc2O[C@@H]1CN(C)C(=O)Nc1ccc(C(F)(F)F)cc1`?
PD-1 reversal: -5.0; NOMO-1 viab: 85.9*

How did Oc1c(C(Nc2cccnc2)c2ccc(C(F)(F)F)cc2)ccc2cccnc12 (stereo not drawn) do in these assays?
STK33 inh: 1.6; NOMO-1 viab: 109.0*

How did CS(=O)(=O)N(CC(=O)Nc1cc(C(F)(F)F)ccc1Cl)c1cccc([N+](=O)[O-])c1 do in these assays?
PD-1 reversal: 0.7; STK33 inh: -5.3; NOMO-1 viab: 30.8

How did CCCc1ccc(Oc2ccc(NC(=O)C3CC3C(=O)O)cn2)c(OC)c1 (stereo not drawn) do in these assays?
PD-1 reversal: 1.5; NOMO-1 viab: -10.0

What do the screens show for `C/C=C/C1=C(Cl)C(=O)[C@@H](O)[C@@]1(O)C(=O)OC`?
PD-1 reversal: -9.5; STK33 inh: 3.7; NOMO-1 viab: 107.5*

What do the screens show for `C[C@H]1CN([C@@H](C)CO)C(=O)c2cccc(NC(=O)NC3CCCCC3)c2O[C@H]1CN(C)Cc1ccc(-c2ccccc2)cc1`?
PD-1 reversal: -1.9; NOMO-1 viab: 29.6

Results for CCN(CC)S(=O)(=O)c1cccc(C(=O)O)c1 ?
PD-1 reversal: 0.1; NOMO-1 viab: 12.0

What do the screens show for `CCn1c(SCC(=O)Nc2ccc(Cl)cc2C)nnc1-c1ccc(Cl)cc1`?
PD-1 reversal: 0.9; STK33 inh: 0.5; NOMO-1 viab: 14.2

How did CCOC(=O)c1c(NC(=S)Nc2nc(C)cc(C)n2)sc(C)c1-c1ccccc1 do in these assays?
PD-1 reversal: 7.3; STK33 inh: -3.1; NOMO-1 viab: 11.3

Results for CC1(C)C=Cc2c(c(CCO)c3occ(-c4ccc(O)c(O)c4)c(=O)c3c2O)O1 ?
PD-1 reversal: -0.4; STK33 inh: 11.0; NOMO-1 viab: 39.6

Results for COC(=O)c1ccc(OC(=O)CS(=O)c2ccc(C(F)(F)F)cc2[N+](=O)[O-])cc1 (stereo not drawn) ?
STK33 inh: 0.0; NOMO-1 viab: 108.7*

What do the screens show for `COc1ccc(C(=O)C(C)Oc2ccc(NC(=O)c3cccc(OC)c3)cc2)cc1` (stereo not drawn)?
PD-1 reversal: -5.3; STK33 inh: 7.0; NOMO-1 viab: 124.5*

Results for CCOC(=O)CSc1c(-c2cccs2)[nH]c2ccccc12 ?
PD-1 reversal: -2.9; NOMO-1 viab: 139.4*
